Drawing on PubChem BioAssay (Tox21), this text covers Potency, outcome and max activation for nine compounds.

Each structure is given as a SMILES string. A number with no mark means an inactive call. Inconclusive results are not listed. Active and inactive are the calls of the source. Unless noted, the call rests on the fitted dose curve; in most records, active means well fitted curve in the direction sought with a large enough effect in the repeat runs; inconclusive means weak or mixed curves; inactive means no such curve, though single readings can be large; an effect the other way counts as inactive or inconclusive.

Assay [1] addresses Thyrotropin receptor (Homo sapiens) (UniProt P16473). The assay can be described thus: qHTS assay to identify small molecule antagonists of the thyroid stimulating hormone receptor (TSHR) signaling pathway (AID 1259385; calls by dose curve; further: nearly all actives have a fitted effect of over 20% in size). In outline: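 TSHR-HEK293 cells (800/well) plated 18 h, then compounds with Ro20-1724 and TSH at 1.5 ng/mL final, 30 min at room temperature. cAMP quantified by HTRF (cAMP-d2/anti-cAMP-cryptate, 1 h); 15 concentrations in triplicate.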

The nature of assay [2]: qHTS assay to identify small molecule agonists of the estrogen receptor alpha (ER-alpha) signaling pathway in the presence of an antagonist - cell viability counter screen (AID 1259386).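 Further: series mostly up to about 92 µM; cells exposed to compounds for 22 h at 37 °C before the viability read; nearly all actives have a fitted effect of over 30% in size.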 In outline:
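Cytotoxicity was measured in parallel with the ERE-luciferase agonist screen, in the same wells. The cells were VM7Luc4E2, which endogenously express ER-alpha, and treatment was with compounds plus 10.0nM ICI-182,780 for 22hr.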
(In general: In qHTS, concentration-response curves come from the screen itself.)

Assay [3] has as its target Progesterone receptor (Homo sapiens) (UniProt P06401). Kind of assay: qHTS assay to identify small molecule agonists of the progesterone receptor (PR) signaling pathway (AID 1346784; calls by dose curve; further: nearly all actives have a fitted effect of over 30% in size). In short, it runs like this: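 The screen uses PR-UAS-bla HEK 293T cells in charcoal-stripped serum (2%). Compounds are applied for 16 hr at 37C after a 6 hr pre-incubation, and reporter activity is detected with a FRET beta-lactamase substrate after 2 hr at room temperature.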

A short description of assay [4]: qHTS assay to identify small molecule antagonists of the progesterone receptor (PR) signaling pathway - cell viability counter screen (AID 1346798). Further: series mostly up to about 92 µM; nearly all actives have a fitted effect of over 50% in size. In short, it runs like this:
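Viability was determined by ATP-based luminescence (CellTiter-Glo) in PR-UAS-bla HEK293T cells cultured in 2% charcoal-stripped serum and incubated 16 hr with compounds under R5020 stimulation.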

A short description of assay [5]: qHTS assay to identify small molecule agonists of the progesterone receptor (PR) signaling pathway - cell viability counter screen (AID 1346799; calls by dose curve; further: nearly all actives have a fitted effect of over 45% in size). In outline:
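Viability was scored by ATP luminescence (CellTiter-Glo, 30 min, room temperature) in the same wells used for the reporter readout, after 16 hr compound exposure of PR-UAS-bla HEK293T cells.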

The nature of assay [6]: qHTS assay to identify small molecule agonists of the TGF-beta/Smad signaling pathway - cell viability counter screen (AID 1346829). Further: top concentration of the series differs between compounds; nearly all actives have a fitted effect of over 45% in size. In outline:
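CellTiter-Glo luminescence readout; SBE-bla HEK 293T cells, overnight plating, compound 5 hr at 37 C/5% CO2, then bla substrate 2 hr RT, then CellTiter-Glo 30 min RT.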

Assay [7] in a line: qHTS assay to identify small molecule agonists of the TGF-beta/Smad signaling pathway (AID 1346859; active means well fitted activation curve with a large enough effect in the signal ratio in the repeat runs, not every such curve was filed as active; the % refers to the signal ratio; further: series mostly up to about 77 µM). In short, it runs like this: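 Dual-wavelength fluorescence (460/530 nm emission) quantified beta-lactamase expression under the Smad binding element in HEK 293T cells following 5 hr compound treatment at 37 C.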
For assay [8], the target named is Thyrotropin-releasing hormone receptor (Homo sapiens) (UniProt P34981). Kind of assay: qHTS assay to identify small molecule antagonists of the thyrotropin-releasing hormone receptor (TRHR) signaling pathway (AID 1346877; active means well fitted inhibition curve with a large enough effect in the repeat runs, not every such curve was filed as active; further: series mostly up to about 51 µM). In outline: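 Antagonism is measured as suppression of the calcium response to 1 nM TRH in TRHR-HEK293 cells that have been dye-loaded for 2 h at 37 °C after overnight plating. Each compound is tested at 15 concentrations in triplicate.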

Assay [9] shares this target. The assay can be described thus: qHTS assay to identify small molecule agonists of the thyrotropin-releasing hormone receptor (TRHR) signaling pathway (AID 1346891; calls by dose curve;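 further: HEK293 cells expressing TRHR with calcium dye readout; series mostly up to about 58 µM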). In short, it runs like this:
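Kinetic fluorescence (3 min, 1 s intervals) reported intracellular calcium after compound transfer onto TRHR-Hek293 cells pre-loaded with dye for 2 h at 37 °C.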

Assay [10] in a line: Human pregnane X receptor (PXR) small molecule agonists, qHTS cell viability counter screen (AID 1346977). Further: nearly all actives have a fitted effect of over 50% in size. In short, it runs like this: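 HepG2 cells stably carrying the PXR-Luc reporter are cultured with 5% charcoal-stripped FBS and treated with compounds for 24hr. CellTiter-Fluor is added at 23hr and fluorescence is read after 1hr.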
Assay [11] is described as follows: Caspase-3/7 induction in HepG2 cells by small molecules, qHTS assay (AID 1346978). Further: nearly all actives have a fitted effect of over 15% in size. In outline: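 Wild-type HepG2 cells, 2,000/well, settled 5 hr at 37 C and 5% CO2, then compound-treated for 17 hr; caspase-3/7 activity read by luminescent Caspase-Glo 3/7 after 30 min at room temperature.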
Assay [12] in a line: Caspase-3/7 induction in CHO-K1 cells by small molecules, qHTS cell viability counter screen (AID 1346979). Further: nearly all actives have a fitted effect of over 35% in size. In short, it runs like this:
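Seeding: 1,500 CHO-K1 cells/well. Rest: 5hr, 37C. Treatment: compounds in DMSO, 16hr. Read: CellTiter-Fluor, 1hr, fluorescence.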

Assay [13] can be described thus: Caspase-3/7 induction in CHO-K1 cells by small molecules, qHTS assay (AID 1346980). Further: nearly all actives have a fitted effect of over 15% in size. In short, it runs like this: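 Wild-type CHO-K1 cells exposed to compounds for 17hr at 37 C, 5% CO2. Caspase-3/7 activity then measured by Caspase-Glo 3/7 luminescence after 30min at room temperature.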
A short description of assay [14]: Caspase-3/7 induction in HepG2 cells by small molecules, qHTS cell viability counter screen (AID 1346981). Further: series mostly up to about 92 µM; nearly all actives have a fitted effect of over 30% in size. In outline:
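Cell viability is measured as a cytotoxicity counter screen alongside the Caspase-Glo 3/7 readout in identical wells. Wild-type HepG2 cells are treated with test compounds for 16 hr at 37 C before CellTiter-Fluor addition and a 1-hr incubation.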

Assay [15] deals with Nuclear receptor subfamily 1 group I member 2 (Homo sapiens) (UniProt O75469). Kind of assay: Human pregnane X receptor (PXR) small molecule agonists, qHTS assay (AID 1346982). Further: nearly all actives have a fitted effect of over 35% in size. Further: potency means the concentration at half of the fitted maximal effect. In short, it runs like this: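 Cells: HepG2 stably carrying PXR-Luc. Medium held 5% charcoal-stripped FBS. Compounds in DMSO added after 5 hr plating, incubated 24 hr, then luminescence quantified with ONE-Glo.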

The nature of assay [16]: qHTS assay to identify small molecule antagonists of the TGF-beta/Smad signaling pathway - cell viability counter screen (AID 1346824). Further: nearly all actives have a fitted effect of over 50% in size. In outline: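 SBE-bla HEK 293T cells, incubated overnight, then compound plus 0.25 ng/mL TGF-beta1 (stock added) for 5 hr at 37 C. Viability was read in the same wells by CellTiter-Glo luminescence after 30 min at room temperature.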
The target of assay [17] is Nuclear receptor subfamily 1 group I member 2 (Rattus norvegicus) (UniProt Q9R1A7). Kind of assay: Rat pregnane X receptor (rPXR) activation by small molecules, qHTS assay (AID 1346983). Further: nearly all actives have a fitted effect of over 20% in size. The note with it: rPXR luciferase reporter cells, One-Glo luminescence, 24 h; max activation: stronger effect = higher value. In short, it runs like this: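 Cell-based rPXR activation assay: rPXR cells, 2,000 per well, rested 5hr at 37 C, then exposed to compounds in DMSO for 24 hr at 37 C. Luciferase activity read by One-Glo luminescence after 30 min at room temperature.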

In assay [18] the target is Nuclear receptor subfamily 1 group I member 2 (Homo sapiens) (UniProt O75469). Kind of assay: CYP3A4 induction through human pregnane X receptor (PXR) by small molecules, qHTS assay (AID 1346984). Further: nearly all actives have a fitted effect of over 40% in size. In outline:
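Quantitative HTS in DPX-2 cells, i.e. HepG2 transfected with PXR response element and CYP3A4-promoter luciferase. Compounds in DMSO incubated 24hr at 37C; then P450-Glo CYP3A4 substrate, 3uM final, 3hr; One-Glo luminescence.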

Assay [19] has as its target Progesterone receptor (Homo sapiens) (UniProt P06401). Kind of assay: qHTS assay to identify small molecule antagonists of the progesterone receptor (PR) signaling pathway (AID 1346795; active means well fitted inhibition curve with a large enough effect in the signal ratio in the repeat runs, not every such curve was filed as active; the % refers to the signal ratio). In short, it runs like this:
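After 6 hr plating at 37C in 2% stripped-serum medium, PR-UAS-bla HEK293T cells got compounds, then 1 nM R5020. Sixteen hours later, LiveBLAzer substrate was applied for 2 hr at room temperature and fluorescence was recorded.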
On the % scale 0 is the no-effect control and ±100 the full control effect.

Sequence of Progesterone receptor (Homo sapiens) (P06401 whole entry, looked up): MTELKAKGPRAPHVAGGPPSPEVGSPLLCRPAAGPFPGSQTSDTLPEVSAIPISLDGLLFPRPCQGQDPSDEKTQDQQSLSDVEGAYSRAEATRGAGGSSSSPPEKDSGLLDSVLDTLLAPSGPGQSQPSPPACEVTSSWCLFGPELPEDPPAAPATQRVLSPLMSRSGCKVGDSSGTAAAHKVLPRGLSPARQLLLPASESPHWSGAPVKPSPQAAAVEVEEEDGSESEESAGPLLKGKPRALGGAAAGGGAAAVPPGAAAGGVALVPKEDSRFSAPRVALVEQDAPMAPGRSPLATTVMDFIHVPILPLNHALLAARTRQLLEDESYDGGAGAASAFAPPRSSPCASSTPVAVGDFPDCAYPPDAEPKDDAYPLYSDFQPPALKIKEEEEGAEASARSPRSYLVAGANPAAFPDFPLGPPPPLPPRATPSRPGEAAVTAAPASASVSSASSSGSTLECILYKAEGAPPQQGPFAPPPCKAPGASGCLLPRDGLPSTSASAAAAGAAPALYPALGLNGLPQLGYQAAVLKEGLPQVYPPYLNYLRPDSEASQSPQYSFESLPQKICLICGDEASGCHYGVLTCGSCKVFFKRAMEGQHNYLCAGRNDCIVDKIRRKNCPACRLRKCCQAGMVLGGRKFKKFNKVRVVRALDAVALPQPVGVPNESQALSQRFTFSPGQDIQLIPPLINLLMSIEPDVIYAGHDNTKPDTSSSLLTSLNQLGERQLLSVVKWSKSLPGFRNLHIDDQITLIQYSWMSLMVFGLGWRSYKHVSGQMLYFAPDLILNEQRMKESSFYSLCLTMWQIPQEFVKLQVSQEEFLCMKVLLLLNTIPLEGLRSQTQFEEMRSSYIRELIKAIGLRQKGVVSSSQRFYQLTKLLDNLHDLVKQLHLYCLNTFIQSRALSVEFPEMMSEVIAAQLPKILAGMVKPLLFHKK
Sequence of Nuclear receptor subfamily 1 group I member 2 (Rattus norvegicus) (Q9R1A7 whole entry, looked up): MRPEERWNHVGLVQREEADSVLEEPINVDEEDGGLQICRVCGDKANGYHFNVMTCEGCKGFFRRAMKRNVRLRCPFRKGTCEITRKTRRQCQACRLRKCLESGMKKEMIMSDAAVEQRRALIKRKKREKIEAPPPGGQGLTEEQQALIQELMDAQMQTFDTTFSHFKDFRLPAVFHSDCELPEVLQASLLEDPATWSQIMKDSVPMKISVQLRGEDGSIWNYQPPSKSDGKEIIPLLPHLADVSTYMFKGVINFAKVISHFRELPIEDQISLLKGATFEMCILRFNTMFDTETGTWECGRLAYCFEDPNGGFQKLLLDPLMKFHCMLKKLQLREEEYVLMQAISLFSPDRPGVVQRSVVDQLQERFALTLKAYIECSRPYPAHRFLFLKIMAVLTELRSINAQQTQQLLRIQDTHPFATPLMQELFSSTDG
Sequence of Thyrotropin receptor (Homo sapiens) (P16473 whole entry, looked up): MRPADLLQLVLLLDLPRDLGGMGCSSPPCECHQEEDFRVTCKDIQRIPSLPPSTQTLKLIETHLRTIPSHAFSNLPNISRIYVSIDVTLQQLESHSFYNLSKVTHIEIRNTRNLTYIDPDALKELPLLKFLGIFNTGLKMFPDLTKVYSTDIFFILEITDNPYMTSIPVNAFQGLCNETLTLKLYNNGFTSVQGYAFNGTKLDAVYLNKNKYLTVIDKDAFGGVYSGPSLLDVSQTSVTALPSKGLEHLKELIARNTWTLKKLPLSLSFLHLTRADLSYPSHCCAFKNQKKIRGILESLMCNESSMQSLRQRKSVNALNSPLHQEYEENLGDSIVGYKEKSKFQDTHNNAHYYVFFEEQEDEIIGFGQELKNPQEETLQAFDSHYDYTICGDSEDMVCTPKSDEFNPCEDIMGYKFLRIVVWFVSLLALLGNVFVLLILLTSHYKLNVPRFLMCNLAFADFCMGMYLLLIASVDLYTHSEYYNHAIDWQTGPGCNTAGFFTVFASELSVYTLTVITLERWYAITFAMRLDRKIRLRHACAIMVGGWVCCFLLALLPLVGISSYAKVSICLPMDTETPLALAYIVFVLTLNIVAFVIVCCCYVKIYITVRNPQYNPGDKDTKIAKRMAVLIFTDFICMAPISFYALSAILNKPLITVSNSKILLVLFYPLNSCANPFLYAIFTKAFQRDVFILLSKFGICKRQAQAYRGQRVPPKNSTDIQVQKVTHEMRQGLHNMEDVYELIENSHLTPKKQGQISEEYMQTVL
Sequence of Nuclear receptor subfamily 1 group I member 2 (Homo sapiens) (O75469 whole entry, looked up): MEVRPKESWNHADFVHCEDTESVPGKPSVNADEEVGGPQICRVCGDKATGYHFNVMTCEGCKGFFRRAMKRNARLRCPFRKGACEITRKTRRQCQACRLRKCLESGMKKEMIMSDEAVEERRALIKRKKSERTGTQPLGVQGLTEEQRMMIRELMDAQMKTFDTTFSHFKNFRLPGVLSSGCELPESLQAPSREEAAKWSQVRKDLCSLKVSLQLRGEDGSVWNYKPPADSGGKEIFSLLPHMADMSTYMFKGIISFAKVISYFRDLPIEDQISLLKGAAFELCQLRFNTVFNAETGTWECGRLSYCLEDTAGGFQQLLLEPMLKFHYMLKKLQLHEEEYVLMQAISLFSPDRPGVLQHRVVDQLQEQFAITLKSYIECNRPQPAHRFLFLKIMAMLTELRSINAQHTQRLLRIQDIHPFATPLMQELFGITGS
Sequence of Thyrotropin-releasing hormone receptor (Homo sapiens) (P34981 whole entry, looked up): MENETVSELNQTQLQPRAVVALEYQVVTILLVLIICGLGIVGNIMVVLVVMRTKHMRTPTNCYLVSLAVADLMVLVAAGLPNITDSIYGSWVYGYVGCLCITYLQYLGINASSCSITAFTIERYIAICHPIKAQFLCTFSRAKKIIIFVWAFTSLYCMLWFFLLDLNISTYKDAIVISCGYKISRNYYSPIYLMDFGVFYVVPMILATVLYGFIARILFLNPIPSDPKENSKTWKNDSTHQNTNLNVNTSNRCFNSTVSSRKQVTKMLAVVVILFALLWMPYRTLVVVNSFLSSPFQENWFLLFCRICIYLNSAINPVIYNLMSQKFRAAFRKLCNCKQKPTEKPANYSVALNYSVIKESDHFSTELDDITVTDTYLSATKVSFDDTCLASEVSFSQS

With `CCOC(=O)Cn1c(=O)sc2cccc(Cl)c21`, the Potency entry in [1], in [3], in [4], in [5], in [10] and in [12] was “inactive” in each case. The outcome in [2], in assay [6], in assay [7], in [8], in [9] and in [11] was inactive. Also, the compound was called inactive in assay [13] and in assay [14]. Further, the Potency in assay [15] was 27.3 µM (active).
Consider `COc1ccc(COC=O)cc1`, for which the Potency result in [1], in assay [3], in assay [4], in [10], in assay [12] and in assay [15] was “inactive” in each case. For the same compound, the outcome in assay [2], in assay [6], in assay [7], in assay [8], in [9] and in assay [11] was inactive. Also, the outcome in assay [13] and in [14] was inactive.
Consider `CCN(CC)C(=O)c1ccc(O)c(OC)c1`, for which the Potency entry in assay [1], in assay [3], in assay [4], in assay [10], in assay [12] and in assay [15] was “inactive” each time. Also, in assay [18], the Potency entry was “inactive”. In addition, the outcome in assay [2], in assay [16], in assay [6], in assay [7], in assay [8] and in [9] was inactive. Besides, the compound was called inactive in [11], in assay [13] and in [14]. In addition, in assay [17], the max activation is -5.72%.
Take `C=C(C)[C@@H]1CCC2=CC(=O)C[C@@H](C)[C@]2(C)C1`: the Potency result in assay [1], in [3], in assay [10] and in assay [12] was “inactive” in each case. Further, the result in assay [2], in [16], in assay [6], in [7], in [11] and in [13] was inactive. In addition, the call in [14] was inactive.
Regarding `COc1ccc(N=[N+]([O-])c2ccc(OC)cc2)cc1`, the Potency entry in [1], in assay [19] and in assay [10] was “inactive” throughout. Besides, the outcome in assay [2], in [16], in assay [6], in assay [7], in [8] and in assay [9] was inactive. In addition, the call in [11] and in assay [13] was inactive. Besides, in assay [15], the Potency was 0.34 µM (active).
For `CCN1CCN(c2cc3c(cc2F)c(=O)c(C(=O)O)cn3C2CC2)CC1`, the Potency result in assay [1], in assay [3], in [4], in assay [5], in assay [10] and in assay [12] was “inactive” throughout. Also, in [15], the Potency result was “inactive”. In addition, the result in assay [2], in assay [6], in assay [8], in assay [9], in assay [11] and in assay [13] was inactive. Moreover, in assay [14], the compound was called inactive.
In the case of `Nc1cc(C(Cl)=C(Cl)Cl)c(S(N)(=O)=O)cc1S(N)(=O)=O`, the Potency entry in assay [1], in assay [3], in assay [4], in [5], in assay [10] and in assay [12] was “inactive” in each case. The Potency result in [15] and in assay [18] was “inactive” in each case. In addition, the result in [2], in assay [6], in [7], in assay [8], in [9] and in [11] was inactive. Also, the call in assay [13] and in assay [14] was inactive. Also, in [17], the max activation was -3.29%.
Regarding `CCCCCCCCC=O`, the Potency entry in [1], in [19], in [4], in assay [10], in assay [12] and in assay [15] was “inactive” throughout. Besides, the outcome in [2], in assay [6], in assay [11], in [13] and in [14] was inactive.
For `NS(=O)(=O)c1cc2c(cc1C(F)(F)F)NC(Cc1ccccc1)NS2(=O)=O` (centres undefined), the Potency result in assay [1], in assay [3], in assay [19], in [4], in [5] and in assay [10] was “inactive” in each case. Moreover, the Potency result in [12], in assay [15] and in [18] was “inactive” each time. The result in [16], in [6], in assay [7], in [8], in assay [9] and in assay [11] was inactive. In addition, the outcome in assay [13] and in assay [14] was inactive. For the same compound, in [17], the max activation was -1.57%.
